Compound activity deposited in PubChem by National Center for Advancing Translational Sciences (NCATS).
Compounds with a hit are over-represented: about 4.7% of the library has one in this group of screens.
D1 antag: Antagonist of Human D 1 Dopamine Receptor: qHTS; activity change, negative = inhibition, % at 10 µM; AID 504652, 2011; D(1A) dopamine receptor (Homo sapiens), P21728; HEK293 TREx D1 cells, calcium flux, dopamine EC80; stronger effect = lower value; 360,000 compounds, 3.2% hits; in the data active = activity change below about -30%; also: % is scaled to controls: 0 for no effect and ±100 for the full control effect
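Cells carrying a force-coupled, tetracycline-inducible human D1 receptor report calcium flux. Each well gets a 10 s baseline, compound with 180 s monitoring, then an EC80 dopamine stimulus with a second 180 s kinetic read.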
D1 potentiator: Potentiators of Human D1 Dopamine Receptor: qHTS. HEK293 TREx D1 cells, calcium flux, dopamine EC20 potentiation. potentiation, % at 10 µM. 360,000 compounds, 0.036% hits. D(1A) dopamine receptor (Homo sapiens), P21728. AID 504651, 2011; in the data active = potentiation above about 30%; also: 0% is about no effect
D1 agonist: Allosteric Agonists of the Human D1 Dopamine Receptor: qHTS; D(1A) dopamine receptor (Homo sapiens), P21728; HEK293 T-REx D1 cells, calcium flux, agonist mode; activation, % at 2 µM; 360,000 compounds, 1% hits; AID 504660, 2011; also: 0% is about no effect
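Tetracycline-induced HEK293 TREx D1 cells, force-coupled to calcium signalling, were dye-loaded with a no-wash calcium kit. Compound was pin-added after a 10 s baseline. Fluorescence was read kinetically at 1 cycle/s for 180 s, with calcium rises flagged as agonism.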
TRHR enhancer: qHTS for Small Molecule Agonists and Allosteric Enhancers of Human TRH Receptor: Primary Screen for Enhancers. Thyrotropin-releasing hormone receptor (Homo sapiens), P34981. 360,000 compounds, 0.66% hits. enhancement, % at 2 µM. TRHR cells, fluo-8 calcium fluorescence, EC20 TRH enhancement. AID 493056, 2011; in the data active = enhancement above about 30%; also: 0% is about no effect
Target sequence (P34981 whole entry, looked up): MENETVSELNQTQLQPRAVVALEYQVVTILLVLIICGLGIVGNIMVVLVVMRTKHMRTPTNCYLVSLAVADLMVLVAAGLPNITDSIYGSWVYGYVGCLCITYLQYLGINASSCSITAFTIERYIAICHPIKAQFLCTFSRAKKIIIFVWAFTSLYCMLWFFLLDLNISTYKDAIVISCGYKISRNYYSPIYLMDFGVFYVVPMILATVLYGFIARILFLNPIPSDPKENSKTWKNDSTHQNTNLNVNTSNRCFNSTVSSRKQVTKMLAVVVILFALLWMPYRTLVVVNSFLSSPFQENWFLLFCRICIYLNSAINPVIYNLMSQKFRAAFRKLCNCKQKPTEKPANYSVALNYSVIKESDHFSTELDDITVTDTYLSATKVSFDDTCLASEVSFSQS
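TRHR-expressing cells loaded with fluo-8 calcium dye were read kinetically (ex 480/em 530) during compound addition, then stimulated with an EC20 of TRH (10 nM final). Enhancement of the Gq-mediated intracellular calcium response was scored.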
TRHR ag: qHTS for Small Molecule Agonists and Allosteric Enhancers of Human TRH Receptor: Primary Screen for Agonists; TRHR cells, calcium flux fluo-8, FDSS agonist mode; 360,000 compounds, 0.18% hits; AID 493084, 2011; Thyrotropin-releasing hormone receptor (Homo sapiens), P34981; activation, % at 2 µM; also: 0% is about no effect
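Read-out: compound-evoked intracellular calcium rise in TRHR cells, fluo-8 dye, kinetic FDSS fluorescence at 1 s/cycle following a 10-cycle baseline. Cells cultured overnight before dye loading (30 min–1.5 h, RT).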
An asterisk follows results filed as active; . = not tested or not shown; ! = not active in a repeat. Rule as the data show it, unless noted: active = activation above about 30%; inactive = the rest.

SMILES	D1 antag	D1 potentiator	D1 agonist	TRHR enhancer	TRHR ag
Cc1ccc(NC(=O)CN2C(=O)COc3ccc(S(=O)(=O)N4CCCC4)cc32)c(C)c1	-47.3*	-9.7	2.5	-4.8	-0.5
CCN(CC(=O)Nc1ccc(NC(C)=O)cc1)C(=O)CCCN1C(=O)c2ccccc2C1=O	7.0	-5.9	2.7	-0.6	0.1
O=C(NCCc1c[nH]c2ccccc12)c1ccc([N+](=O)[O-])cc1	-48.9*	-9.0	2.7	18.6	-0.4
COc1ccc(OC)c(NC(=O)CSc2nccn2-c2cc(C)cc(C)c2)c1	-13.1	3.0	4.2	-1.3	-0.6
Cc1ccc(Cc2c(C)nc3c(-c4ccccc4)c(C)[nH]n3c2=O)cc1	19.7	-0.9	0.1	2.3	-3.8
CCOC(=O)Cn1nc(N2CCN(c3ccc(F)cc3)CC2)ccc1=O	1.6	-0.8	3.0	9.1	-0.5
Cc1ccccc1CC(=O)NCCN1CCCCC1	1.8	-0.3	2.5	-2.8	1.0
O=C(NNc1c(Cl)cccc1Cl)c1c(F)cccc1Cl	-34.6*	-7.3	1.9	-7.6	-0.6
COc1ccc(CCn2c(N)cc(=O)[nH]c2=O)cc1OC	-48.0*	-7.0	0.6	6.7	0.5
CCOC(=O)/C(=C/C=C1\Sc2ccccc2N1CC)C(C)=O	2.3	-0.1	218.8*	22.3	80.1*
Fc1ccc(CSc2ncnc3scc(-c4ccccc4)c23)cc1	-12.9	-7.3	35.1*	0.2	1.8
COC(=O)c1scc(S(=O)(=O)c2ccccc2)c1N	4.6	1.4	4.7	6.4	-0.1
COc1ccc(C2=NCCc3cc(OC)c(OC)cc32)cc1OC	8.7	-2.7	1.7	2.9	-0.6
CCCCCCCCCCOC(=O)Cn1c(COc2ccccc2C)[n+](C)c2ccccc21	4.5	-4.5	76.2*	-6.6	1.0
Cc1ccc2c(c1)c1c(c(=O)n(-c3cccc(Cl)c3)c(=O)n1CC(=O)NCC1CCCO1)n2C (stereo unspecified)	1.4	2.2	-1.2	-1.7	-0.9
COc1ccc(-c2n(Cc3ccccc3)c3ccccc3[n+]2Cc2ccccc2)cc1	-9.3	-4.1	2.2	12.7	0.3
Cc1ccc(N(Cc2cccs2)C(=O)c2ccc(OC(C)C)cc2)cc1	10.0	1.4	26.6	10.0	3.6
Cc1nc2ccc(NC(=O)c3cc([N+](=O)[O-])cc([N+](=O)[O-])c3Cl)cc2s1	-54.6*	-3.4	0.9	12.9	-0.4
O=C1/C(=C/C=C/c2ccco2)SC(=S)N1c1ccc(O)cc1	7.8	-3.6	5.7	15.2	1.4
CCn1c(=O)n(CC(=O)Nc2cc(OC)c(OC)c(OC)c2)c(=O)c2ccccc21	-44.8*	-4.7	0.2	11.6	-0.1
COc1ccc(C)cc1NC(=O)C(=O)NCC(c1cccnc1)N1CCN(c2ccccc2F)CC1 (stereo unspecified)	-34.3*	-1.9	3.5	-3.3	0.1
COCC1CCN(Cc2cn(C)nc2-c2cccc(Cl)c2)C1 (stereo unspecified)	-41.6*	-0.9	3.4	8.0	0.1
O=C(CSc1nnnn1-c1ccc(O)cc1)c1cc2ccccc2o1	-24.6	-3.8	32.3*	2.9	0.3
O=C(Nc1cccnc1)c1ccc(-c2ccccc2)cc1	-30.3*	-9.2	5.2	0.9	0.3
O=C(CNS(=O)(=O)c1ccccc1)NCC(=O)OCc1ccc(Br)cc1	-2.5	4.8	2.4	-3.3	-0.5
SMILES	D1 antag	D1 potentiator	D1 agonist	TRHR enhancer	TRHR ag
Nc1cc(-c2ccccc2)c[nH]c1=O	10.0	8.8	4.3	0.7	1.4
CCCCn1c(-c2csc(CCC)c2)n[nH]c1=S	-12.9	-3.5	56.9*	-5.0	-2.5
COc1ccc(-c2nc(CS(=O)(=O)CC(=O)NC3CCC(C)CC3)c(C)o2)cc1 (stereo unspecified)	-33.2*	-4.6	30.8*	5.3	-0.5
CCCN(CCC)CCNS(=O)(=O)c1ccc2c(c1)oc(=O)n2C	-9.0	-6.3	3.5	-4.2	-2.1
COc1ccc(CCN2CC(C(=O)OCC(=O)N(C)Cc3ccccc3)CC2=O)cc1OC (stereo unspecified)	-34.6*	-8.4	2.4	10.1	0.3
COc1ccc2c(c1)CCc1c(C(=O)Nc3c(C)nn(Cc4ccccc4)c3C)noc1-2	-31.8*!	-2.0	17.8	-4.5	-2.1
CCOc1ccc(Nc2oc(-c3ccc(COc4ccccc4C)o3)nc2C#N)cc1	5.9	-1.9	2.3	-0.2	0.0
CC(C)OC(=O)c1c(-c2ccccc2)c(-c2ccccc2)nn(C)c1=O	-5.7	-1.9	0.2	15.0	-2.0
COc1ccc(CCNC(=S)Nc2cccc(C)c2C)cc1	-31.2*	-11.8	1.1	-1.9	-0.3
CC(=O)Nc1ccc(NC(=O)c2ccc(C3SCC(=O)N3CCc3ccccc3)cc2)cc1 (stereo unspecified)	-52.2*	-2.2	6.1	-2.4	-0.8
Cc1cc(OC(C)C(=O)N2CCN(CCc3ccccn3)CC2)ccc1Cl (stereo unspecified)	5.7	-0.3	-0.8	-4.1	-0.7
CCOc1cc(/C=N/NC(=O)CSc2nncn2C)ccc1OCC(N)=O	17.3	5.0	4.5	2.4	0.4
CCN(CC)CCNC(=O)c1[nH]c2ccc(OCc3ccccc3)cc2c1C	-64.0*	-7.0	126.2*	-1.9	11.2
CCCCn1nc(C(=O)NCC(c2cccs2)N2CCOCC2)c2ccccc2c1=O (stereo unspecified)	5.3	.	12.3	-5.3	-0.2
O=C(Nc1ccc(F)c(Cl)c1)c1ccc2c(=O)n3c(nc2c1)CCCCC3	-58.2*	-5.3	16.4	2.5	0.9
CC(=O)Nc1ccc(NC(=O)C2CC(=O)N(c3ccccc3Cl)C2)cc1 (stereo unspecified)	-30.5*	2.1	14.3	6.4	-0.7
COc1ccc(/C=C/CN2CCN(CCc3ccccc3)C(CCO)C2)cc1 (stereo unspecified)	-0.4	-4.5	5.7	38.6*	0.3
Cc1ccccc1OC(=O)c1cc(-c2ccc3c(c2)OCCO3)on1	-46.4*	-1.6	7.9	-2.9	0.0
Cc1cc2ccccc2n1CCNC(=O)c1ccc(S(=O)(=O)N2CCCCC2)cc1	27.9	2.6	60.8*	-1.2	-0.2
COc1ccccc1/C=N/NC(=O)c1c(-c2ccccc2)noc1C	4.6	-8.0	-2.1	-2.5	-2.0
CCCCC1CC(CSc2ncn[nH]2)OC1=O (stereo unspecified)	-36.4*	0.5	-0.4	-1.3	0.0
CCn1c(=O)c(=O)n(CC)c2cc(S(=O)(=O)Nc3cc(C)ccc3C)ccc21	14.1	9.6	0.8	4.3	-0.3
O=C(Nc1ccccc1)c1ccc(-c2ccccc2)s1	-12.1	-1.8	50.5*	1.3	0.7
